The target in this assay is Estrogen receptor (Homo sapiens) (UniProt P03372). Nature of the assay: displacement of fluorescent estrogen from ERalpha – cell-based, Cos7 ERalpha-GFP, flow cytometry, primary screen (AID 1211).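 Further: 0% = DMSO vehicle wells and 100% = no E2-Alexa633 signal left.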 The conditions noted are these: fluorescent ligand competition, stronger effect = higher value.

Structures are written as SMILES. Activity calls are given as the source filed them. How the calls were made is not given here.

The values below come from PubChem BioAssay AID1211 (NMMLSC, 2008).

Estrogen receptor (Homo sapiens), sequence (P03372 whole entry, looked up): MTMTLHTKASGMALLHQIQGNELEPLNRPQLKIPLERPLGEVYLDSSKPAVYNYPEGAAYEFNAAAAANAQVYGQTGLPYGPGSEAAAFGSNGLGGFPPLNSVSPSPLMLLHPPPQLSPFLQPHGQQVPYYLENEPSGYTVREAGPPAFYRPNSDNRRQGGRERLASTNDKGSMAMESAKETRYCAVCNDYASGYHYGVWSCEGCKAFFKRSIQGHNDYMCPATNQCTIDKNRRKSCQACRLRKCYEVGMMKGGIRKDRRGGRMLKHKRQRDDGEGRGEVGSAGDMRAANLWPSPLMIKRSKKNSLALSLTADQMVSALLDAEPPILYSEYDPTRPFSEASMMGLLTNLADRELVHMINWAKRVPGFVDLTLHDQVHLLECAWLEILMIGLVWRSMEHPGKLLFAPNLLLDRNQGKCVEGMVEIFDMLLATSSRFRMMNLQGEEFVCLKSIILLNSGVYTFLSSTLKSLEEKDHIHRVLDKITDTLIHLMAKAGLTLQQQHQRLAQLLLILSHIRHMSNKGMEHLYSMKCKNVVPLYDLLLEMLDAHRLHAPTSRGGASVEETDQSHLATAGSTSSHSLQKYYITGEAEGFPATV

With `COc1ccc(-c2nnc(SCC(=O)/C(C#N)=C(\C)N)o2)cc1`, the inhibition of ligand binding (at 10 µM) was 40% (inactive) and the inhibition of ligand binding (binding inhibition, at 0.1 µM) was found to be 16%.
For the molecule `COc1ccc(OC)c(NC(=O)CSc2nc3ccccc3c3nc4ccccc4n23)c1`, the inhibition of ligand binding (at 10 µM) was 26% (inactive) and the inhibition of ligand binding (binding inhibition, at 0.1 µM) was found to be 60%.
For `Cc1oc2c(C)c(O)ccc2c(=O)c1-c1ccc2ccccc2n1` the same measures were 20% (active) and 70%.
As for `O=S(=O)(Nc1ncnc2sc3c(c12)CCC3)c1ccc2ccccc2c1`, the inhibition of ligand binding is, setting by setting: (at 10 µM) 28% (inactive); (binding inhibition, at 0.1 µM) 37%.
For `COc1ccc(C(N)CCc2ccc(C)o2)cc1` (stereo not given), in that order: 30% (inactive) and 39%.
On to `COc1ccc(C2Nc3ccccc3C(=O)N2Cc2ccccc2)cc1Cn1nnc2ccccc21` (stereo not given), for which the inhibition of ligand binding (at 10 µM) is 54% (inactive) and the inhibition of ligand binding (binding inhibition, at 0.1 µM) worked out at 19%.
For `Nc1ccc(-c2cc(-c3ccc(N)cc3)nc(-c3ccccc3)n2)cc1` the same measures were 51% (inactive) and 12%.
For `Cc1oc2c(C)c(O)ccc2c(=O)c1N1C(=O)c2ccccc2C1=O` the same measures were 9% (inactive) and 52%.
For `Clc1ccc2nc(-c3ccccn3)c(Nc3ccc4c(c3)OCO4)n2c1` the same measures were 42% (inactive) and 9%.
Regarding `O=C(COC(=O)CCC(=O)c1cccs1)NCc1ccco1`, the inhibition of ligand binding is, setting by setting: (at 10 µM) 42% (active); (binding inhibition, at 0.1 µM) 74%.
